# Data as given in PubChem BioAssay.
# Calls of active or inactive are those of the source.
# Tests used:
# [1] = E. coli DRC41 culture turbidity changes, primary screen, E. coli filamentation inducer project, strain DRC41, OD650, 48 h (AID 1152);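 note: E. coli MC1000 strain DRC41 lacking acrAB efflux pump and sulA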; conditions: E. coli DRC41 (acrAB sulA), higher = more signal, called active from +8 up or from −8 down
# [2] = small-molecule binders of probe aLefty1, primary screen, biochemical, small-molecule microarray, 635/667 nm fluorescence (AID 1153); conditions: higher = more signal;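 note: score merges spot fluorescence with signal-to-noise ratio from the scanned slide images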
# [3] = PSAC antagonists in infected red cells, primary screen, cell-based, P. falciparum Indochina, OD700, 1 h (AID 1154); conditions: P. falciparum Indochina infected RBC osmotic lysis, higher = more signal, called active from +8 up or from −8 down
# [4] = PSAC antagonists in infected red cells, primary screen, cell-based, P. falciparum Indochina, OD700, 2 h (AID 1155);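 note: lysis reports solute entry through the parasite surface anion channel PSAC; channel blockers reduce lysis of infected cells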; conditions: P. falciparum Indochina infected erythrocytes, osmotic lysis OD700; higher = more signal, called active from +8 up or from −8 down
# [5] = osmotic lysis modulators in infected erythrocytes, primary screen, PSAC antagonist project, cell-based, P. falciparum Indochina, OD700, 3 h (AID 1156); conditions: higher = more signal, called active from +8 up or from −8 down
# [6] = PSAC antagonists in infected red cells, primary screen, cell-based, P. falciparum Indochina, OD700, 18 h (AID 1157); conditions: P. falciparum Indochina infected erythrocytes, osmotic lysis OD700, 18 h; higher = more signal, called active from +8 up or from −8 down
# [7] = modulators of S6 phosphorylation in cells, primary screen, cell-based, A549, cytoblot, luminescence, serum-stimulated (AID 1158); conditions: A549 phospho-S6 cytoblot, 5 h, higher = more signal;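 note: serum-stimulated A549 lung adenocarcinoma cells; signal is phosphorylated S6 detected by cytoblot immunostaining with HRP secondary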
# [8] = biological target: NADPH oxidase 2 (Homo sapiens) (UniProt P04839); test: NOX2-dependent H2O2 signal modulators, primary screen, NOX inhibitor project, cell-based, HEK293-NOX2, PMA-stimulated, Amplex Red fluorescence (AID 1159); conditions: 45 min, higher = more signal, called active from +8 up or from −8 down; note: test concentration not given here
# [9] = biological target: NADPH oxidase 4 (Homo sapiens) (UniProt Q9NPH5); test: NOX4-dependent H2O2 signal modulators, primary screen, NOX inhibitor project, cell-based, HEK293-NOX4, tetracycline-induced, Amplex Red fluorescence (AID 1160); conditions: 45 min, higher = more signal, called active from +8 up or from −8 down
# [10] = biological target: NADPH oxidase 5 (Homo sapiens) (UniProt Q96PH1); test: NOX5-dependent H2O2 signal modulators, primary screen, NOX inhibitor project, cell-based, HEK293-NOX5, Amplex Red fluorescence (AID 1161); conditions: HEK293-NOX5, ionomycin, 45 min, higher = more signal
# Sequence of NADPH oxidase 5 (Homo sapiens) (Q96PH1 whole entry, looked up): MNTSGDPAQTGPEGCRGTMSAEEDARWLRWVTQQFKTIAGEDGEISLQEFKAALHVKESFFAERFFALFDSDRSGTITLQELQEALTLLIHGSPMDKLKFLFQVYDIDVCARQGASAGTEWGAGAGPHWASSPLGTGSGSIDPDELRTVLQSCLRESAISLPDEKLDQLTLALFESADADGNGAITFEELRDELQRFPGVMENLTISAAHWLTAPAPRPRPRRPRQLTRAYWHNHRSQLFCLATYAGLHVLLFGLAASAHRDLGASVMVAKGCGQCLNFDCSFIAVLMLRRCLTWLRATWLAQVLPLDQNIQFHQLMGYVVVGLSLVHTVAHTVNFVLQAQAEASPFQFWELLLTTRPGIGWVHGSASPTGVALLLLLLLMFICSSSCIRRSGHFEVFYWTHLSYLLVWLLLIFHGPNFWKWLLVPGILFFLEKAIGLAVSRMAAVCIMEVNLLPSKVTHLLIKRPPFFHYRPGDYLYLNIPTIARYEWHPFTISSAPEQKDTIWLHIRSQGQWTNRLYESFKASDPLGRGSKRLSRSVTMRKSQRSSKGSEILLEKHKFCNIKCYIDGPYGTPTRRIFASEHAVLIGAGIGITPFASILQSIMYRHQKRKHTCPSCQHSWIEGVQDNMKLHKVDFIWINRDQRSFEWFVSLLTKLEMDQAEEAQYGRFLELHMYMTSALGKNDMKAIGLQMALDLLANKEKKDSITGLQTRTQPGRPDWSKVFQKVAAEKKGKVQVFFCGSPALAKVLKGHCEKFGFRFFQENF
# Sequence of NADPH oxidase 2 (Homo sapiens) (P04839 whole entry, looked up): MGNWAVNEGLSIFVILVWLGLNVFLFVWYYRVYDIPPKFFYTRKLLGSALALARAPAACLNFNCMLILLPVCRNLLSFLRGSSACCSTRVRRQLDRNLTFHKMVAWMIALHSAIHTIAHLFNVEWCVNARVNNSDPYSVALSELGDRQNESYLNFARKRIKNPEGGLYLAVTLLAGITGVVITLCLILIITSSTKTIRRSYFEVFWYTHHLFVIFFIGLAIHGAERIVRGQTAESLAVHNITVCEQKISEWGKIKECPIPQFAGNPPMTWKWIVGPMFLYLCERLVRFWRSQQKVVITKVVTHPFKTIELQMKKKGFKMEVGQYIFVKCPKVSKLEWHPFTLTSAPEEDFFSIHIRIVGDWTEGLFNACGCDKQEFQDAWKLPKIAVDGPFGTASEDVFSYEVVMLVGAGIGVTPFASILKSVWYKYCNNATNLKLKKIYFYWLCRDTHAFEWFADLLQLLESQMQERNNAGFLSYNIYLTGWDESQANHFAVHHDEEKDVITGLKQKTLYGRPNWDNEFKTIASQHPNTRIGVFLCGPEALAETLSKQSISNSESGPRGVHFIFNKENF
# Sequence of NADPH oxidase 4 (Homo sapiens) (Q9NPH5 whole entry, looked up): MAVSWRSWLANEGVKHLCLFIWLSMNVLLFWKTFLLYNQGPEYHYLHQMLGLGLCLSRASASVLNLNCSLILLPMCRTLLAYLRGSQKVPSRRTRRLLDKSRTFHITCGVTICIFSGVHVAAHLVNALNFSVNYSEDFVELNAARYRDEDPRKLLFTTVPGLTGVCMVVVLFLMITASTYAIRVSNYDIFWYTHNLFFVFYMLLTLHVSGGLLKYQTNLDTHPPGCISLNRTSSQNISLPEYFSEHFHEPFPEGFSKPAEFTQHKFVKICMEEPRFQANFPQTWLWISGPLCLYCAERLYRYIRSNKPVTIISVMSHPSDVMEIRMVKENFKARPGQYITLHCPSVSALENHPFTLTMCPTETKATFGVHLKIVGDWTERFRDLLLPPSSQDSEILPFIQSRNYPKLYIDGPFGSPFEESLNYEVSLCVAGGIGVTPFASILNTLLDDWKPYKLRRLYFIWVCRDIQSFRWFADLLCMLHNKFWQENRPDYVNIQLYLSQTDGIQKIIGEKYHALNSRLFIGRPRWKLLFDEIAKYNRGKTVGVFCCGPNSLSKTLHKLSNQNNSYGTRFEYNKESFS
Structure (SMILES),z-score [1],composite z-score [2],z-score [3],z-score [4],z-score [5],z-score [6],z-score [7],z-score [8],z-score [9],z-score [10]
COc1cc(C(O)C2C=CC3C(=O)NC(=O)C3N2Nc2ccc(Cl)cc2Cl)cc(OC)c1OC (stereo not given),-1.52 (inactive),0.505,1.94 (inactive),1.49 (inactive),0.0681 (inactive),1.24 (inactive),-0.778,-0.885 (inactive),-5.56 (inactive),-3.11
CO[C@H]1O[C@H](CO)[C@@H](OC(=O)c2ccc(Br)cc2)[C@@H]2OC(=O)[C@H](Cc3cccc(Br)c3)C/C=C/C[C@@H](Cc3cccc(Br)c3)C(=O)O[C@@H]12,-0.681 (inactive),0.415,1.56 (inactive),0.624 (inactive),-0.778 (inactive),0.484 (inactive),-0.0043,-0.129 (inactive),0.211 (inactive),0.875
COc1ccc(C#Cc2ccc3c(c2)[C@]2(C(=O)N3)[C@H](C(=O)O)[C@H]3C(=O)O[C@H](c4ccccc4)[C@H](c4ccccc4)N3[C@@H]2c2ccc(OCCO)cc2)cc1,0.962 (inactive),0.33,3.33 (inactive),-0.266 (inactive),-8.91 (active),-0.097 (inactive),-0.0207,1.67 (inactive),-0.925 (inactive),1.12
CCOC(=O)C[C@H]1[C@H](OC(=O)c2ccccc2-c2ccccc2)[C@@H](NC(=O)c2ccccc2)c2cc(OCCCO)ccc2N1C(=O)Cc1ccc(OC)cc1,-0.81 (inactive),-0.193,2.01 (inactive),0.318 (inactive),-0.338 (inactive),0.109 (inactive),0.0269,0.639 (inactive),1.22 (inactive),0.327
C=CC[C@]1(C(=O)NCC(O)CO)N=C(c2ccc(OCCCO)cc2)O[C@H]1c1ccccc1N=[N+]=[N-] (stereo not given in full),0.33 (inactive),0.658,34.3 (active),30.5 (active),2 (inactive),7.28 (inactive),-0.33,-0.357 (inactive),1.74 (inactive),0.781
COc1cccc(C)c1NC(=O)O[C@H]1[C@H](OC(=O)Nc2ccccc2)[C@H](OC(=O)Nc2ccccc2)[C@@H](OC)O[C@@H]1CO,-1.05 (inactive),0.211,7.38 (inactive),1.34 (inactive),-0.446 (inactive),0.89 (inactive),-0.26,0.0936 (inactive),-0.91 (inactive),-0.89
COC(=O)[C@@]1(Cc2ccc(OC)cc2)[C@H]2c3cc(C(=O)N4CCCC4)n(Cc4ccc(C)o4)c3C[C@H]2CN1C(=O)c1ccccc1,-1.5 (inactive),1.34,1.63 (inactive),-0.605 (inactive),1.07 (inactive),0.0276 (inactive),-1.8,-4.49 (inactive),-2.62 (inactive),-0.354
CCN(CC)c1ccc(N2CC=CC34O[C@@H]5/C=C\CCCOC(=O)C5[C@H]3C(=O)N(CCCCCCO)[C@@H]4C2=O)cc1 (stereo not given in full),1.75 (inactive),0.135,1.78 (inactive),-0.475 (inactive),0.625 (inactive),-0.354 (inactive),1.66,0.274 (inactive),0.275 (inactive),1.36
COCCOC(=O)N1C(=O)[C@@]2(c3cc(C#CCNC(N)=O)ccc31)[C@H](c1ccc(OCCO)cc1)N1[C@H](c3ccccc3)[C@H](c3ccccc3)OC(=O)[C@H]1[C@@H]2C(=O)N1CCN(c2ncccn2)CC1,-0.283 (inactive),0.209,4.15 (inactive),1.81 (inactive),0.428 (inactive),1.05 (inactive),0.537,2.29 (inactive),0.937 (inactive),0.877
O=C1C2C=CC(C(O)c3ccc(Br)cc3)N(Nc3ccccc3)C2C(=O)N1c1ccccc1 (stereo not given),-1.78 (inactive),0.305,8.27 (active),1.8 (inactive),0.244 (inactive),1.25 (inactive),-0.554,-1.82 (inactive),-4.09 (inactive),-2.39
COCCCNC(=O)[C@@]1(C)c2ccccc2C(=O)N(c2ccc(C)cn2)[C@H]1c1ccc(CO)cc1,-0.0018 (inactive),-0.341,0.833 (inactive),-0.186 (inactive),0.0037 (inactive),-0.211 (inactive),-0.161,-1.02 (inactive),-0.261 (inactive),-1.7
CCOC(=O)C[C@H]1[C@H](OC(=O)c2cc3ccccc3oc2=O)[C@@H](NC(=O)c2ccc3ccccc3n2)c2cc(OCCCO)ccc2N1C(=O)c1ccc2ccccc2n1,1.03 (inactive),0.174,10.8 (active),1.56 (inactive),1.25 (inactive),0.647 (inactive),-0.112,0.786 (inactive),0.715 (inactive),2.28
C=C(/C(=C/C[C@@H](OC(=O)c1ccncc1)c1ccccc1OCCO)c1cnc2ccccc2c1)C(C)C,-0.592 (inactive),0.454,10 (active),4.55 (inactive),-1.59 (inactive),1.44 (inactive),-0.174,-2.57 (inactive),-1.11 (inactive),-2.56
CCCC=C(CCC)[C@@H](NC(=O)Cc1ccccc1)c1ccc(C(=O)OC)cc1,-1.45 (inactive),1.47,1.19 (inactive),0.194 (inactive),-0.0448 (inactive),0.25 (inactive),-0.504,-0.458 (inactive),0.261 (inactive),1.89
CCOc1cc(C(O)C2C=CC3C(=O)NC(=O)C3N2Nc2ccccn2)ccc1O (stereo not given),-1.17 (inactive),0.0253,-0.251 (inactive),0.519 (inactive),-0.195 (inactive),0.828 (inactive),-1.27,-1.35 (inactive),-3.69 (inactive),-1.57
Cc1ccc(S[C@]2(C(=O)NCCN3CCOCC3)CC(=O)N(C3Cc4ccccc4C3)[C@@H]2c2ccc(CO)cc2)cc1,0.293 (inactive),0.482,2.1 (inactive),0.0757 (inactive),0.62 (inactive),0.375 (inactive),-0.348,-0.66 (inactive),-1.82 (inactive),-1.58
C=CCNC(=O)[C@H]1[C@@H]2C(=O)O[C@@H](c3ccccc3)[C@@H](c3ccccc3)N2[C@@H](c2ccc(O)cc2)[C@]12C(=O)N(C(=O)OCCOC)c1ccc(C#CC3(O)CCCCCC3)cc12,1.91 (inactive),0.0313,0.842 (inactive),0.788 (inactive),0.0365 (inactive),0.222 (inactive),0.281,1.37 (inactive),0.903 (inactive),1.89
Cc1ccc(F)cc1S(=O)(=O)N[C@@H]1CCN(C(=O)c2ccc(OC(C)C)cc2)C1,0.295 (inactive),-0.0973,2.54 (inactive),1.02 (inactive),0.79 (inactive),0.427 (inactive),-0.102,-0.471 (inactive),-0.0285 (inactive),-0.257
C[C@]12C(=O)N(CCCCCO)[C@@H]3C(=O)N(c4ccc(Cl)cc4)CC=CC31O[C@@H]1/C=C\CCCOC(=O)C12 (stereo not given in full),-1.14 (inactive),-0.0054,-0.198 (inactive),-0.307 (inactive),-1.04 (inactive),-0.183 (inactive),-0.58,0.754 (inactive),0.055 (inactive),1.45
COC(=O)[C@]1(Cc2ccccc2CN=[N+]=[N-])N=C(c2ccc(OCCCO)cc2)O[C@@H]1c1ccccc1CN=[N+]=[N-],1.23 (inactive),0.0962,30.8 (active),24.1 (active),1.88 (inactive),5.85 (inactive),0.196,-2.35 (inactive),-0.0356 (inactive),-1.79
COCCOC(=O)N1C(=O)[C@@]2(c3cc(C#CCCO)ccc31)[C@H](C(=O)N1CCc3cc(OC)c(OC)cc3C1)[C@H]1C(=O)O[C@H](c3ccccc3)[C@H](c3ccccc3)N1[C@@H]2c1ccc(OCCO)cc1,1.42 (inactive),0.113,4.67 (inactive),1.02 (inactive),0.138 (inactive),-0.0492 (inactive),1.26,1.35 (inactive),1.07 (inactive),1.44
COCCCNC(=O)[C@]1(CCS(=O)(=O)c2ccccc2)N=C(c2ccc(OCCCO)cc2)O[C@@H]1c1ccccc1,0.664 (inactive),1.12,26 (active),9.64 (active),2.14 (inactive),1.82 (inactive),-0.108,-0.0777 (inactive),1.72 (inactive),0.88
CN(C)C(=O)[C@@]1(Cc2ccccc2N=[N+]=[N-])N=C(c2ccc(OCCCO)cc2)O[C@H]1c1ccccc1N=[N+]=[N-],0.0086 (inactive),-0.213,31.3 (active),29.7 (active),2.54 (inactive),3.39 (inactive),0.246,-1.34 (inactive),-0.493 (inactive),-2
O=C1C2C=CC(C(O)c3cccc4ccccc34)N(Nc3ccccc3)C2C(=O)N1c1ccccc1 (stereo not given),-0.692 (inactive),0.528,8.49 (active),2.06 (inactive),0.214 (inactive),1.41 (inactive),-0.594,-0.627 (inactive),-3.83 (inactive),-3.17
COCC1=C([C@H](O)CCc2ccccc2)[C@H](CO)[C@@H]2C(=O)N(C)C(=O)[C@@H]2C1,1.87 (inactive),-0.0691,9.45 (active),1.29 (inactive),-0.64 (inactive),0.254 (inactive),0.155,-0.58 (inactive),0.371 (inactive),0.4
